Measured values taken from the supplement of paper PMC12808144.

system: NHEM-hTERT; assay: cell viability relative to DMSO control (fraction of DMSO control); higher = less cytotoxic, active = 0.5 or less; settings: 1 µM; 120 h
Summary of the method: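 Cells in 40 µl per well went into 384-well plates pre-spotted acoustically with a TargetMol library of 315 approved anti-cancer drugs, each at 1 µM in duplicate, for 120 h. Seeding was 2500/well for NHEM-hTERT immortalized melanocytes and 1500/well for patient-derived Mel-DCC-11 and its resistant subline Mel-DCC-11-R, which was run alone and with 8 µM of its selecting drug. Luminescence was read with ATPlite 1step. Viability was normalised to vehicle-treated controls and averaged over duplicates.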

`COc1cc2c(Nc3ccc(Br)cc3F)ncnc2cc1OCC1CCN(C)CC1` [Vandetanib] was tested. Which cell viability did it give?
The cell viability was 1.02 (inactive).

With `O=C(c1cc(Cc2n[nH]c(=O)c3ccccc23)ccc1F)N1CCN(C(=O)C2CC2)CC1` [Olaparib] as the compound, how does the cell viability read?
Its cell viability is 0.988 (inactive).

How did the cell viability turn out when `CN(C)C(=O)c1cc2cnc(Nc3ccc(N4CCNCC4)cn3)nc2n1C1CCCC1` [Ribociclib] was run?
Its cell viability is 0.989 (inactive).

How did the cell viability turn out when `O=C1CCC(N2C(=O)c3ccccc3C2=O)C(=O)N1` (stereo unspecified) [Thalidomide] was run?
The cell viability was 1.1 (inactive).

`COc1cc2c(Oc3ccc4[nH]c(C)cc4c3F)ncnc2cc1OCCCN1CCCC1` [Cediranib] was tested. Which cell viability did it give?
The cell viability was 0.891 (inactive).

For `CN1[C@@H]2CCC[C@H]1C[C@@H](NC(=O)c1nn(C)c3ccccc13)C2.Cl` [Granisetron hydrochloride], which cell viability is on record?
Its cell viability is 1.07 (inactive).

With `C=C1CC[C@H](O)C/C1=C/C=C1\CCC[C@]2(C)[C@@H]([C@H](C)/C=C/[C@H](C)C(C)C)CC[C@@H]12` [Vitamin D2] as the compound, how does the cell viability read?
The cell viability was 0.998 (inactive).

For `CCCCCCCCCCCCCCCCOP(=O)([O-])OCC[N+](C)(C)C` [Miltefosine], which cell viability is on record?
The cell viability was 1.17 (inactive).

`O=S(=O)([O-])CCS.[Na+]` [Mesna] was tested. Which cell viability did it give?
The cell viability was 1.09 (inactive).

Which cell viability does the source give for `O=C(NC(Cc1cc(=O)[nH]c2ccccc12)C(=O)O)c1ccc(Cl)cc1` (stereo unspecified) [Rebamipide] here?
Its cell viability is 1 (inactive).

How did the cell viability turn out when `NC(=O)N1CCC(CC(=O)N2CCC([C@H]3c4ncc(Br)cc4CCc4cc(Cl)cc(Br)c43)CC2)CC1` [Lonafarnib] was run?
The cell viability was 0.9 (inactive).

How did the cell viability turn out when `O=C(CCCCCCNC(=O)c1cnc(N(c2ccccc2)c2ccccc2)nc1)NO` [Rocilinostat] was run?
The cell viability was 0.847 (inactive).

How did the cell viability turn out when `CCN1CCN(Cc2ccc(Nc3ncc(F)c(-c4cc(F)c5nc(C)n(C(C)C)c5c4)n3)nc2)CC1` [Abemaciclib] was run?
The cell viability was 0.921 (inactive).

How did the cell viability turn out when `Cc1nc(Nc2ncc(C(=O)Nc3c(C)cccc3Cl)s2)cc(N2CCN(CCO)CC2)n1.O` [Dasatinib monohydrate] was run?
Its cell viability is 0.506 (inactive).

How did the cell viability turn out when `Cl.N=C1CCCN1Cc1[nH]c(=O)[nH]c(=O)c1Cl.O=c1[nH]c(=O)n([C@H]2C[C@H](O)[C@@H](CO)O2)cc1C(F)(F)F.O=c1[nH]c(=O)n([C@H]2C[C@H](O)[C@@H](CO)O2)cc1C(F)(F)F` was run?
Its cell viability is 0.967 (inactive).

With `Cc1[nH]c2ccccc2c1CCNCc1ccc(/C=C/C(=O)NO)cc1` [Panobinostat] as the compound, how does the cell viability read?
The cell viability was 0.339 (active).

How did the cell viability turn out when `N#CC[C@@H](C1CCCC1)n1cc(-c2ncnc3[nH]ccc23)cn1` [S-Ruxolitinib] was run?
Its cell viability is 0.987 (inactive).

With `CCNC(=O)[C@@H]1CCCN1C(=O)[C@H](CCCN=C(N)N)NC(=O)[C@H](CC(C)C)NC(=O)[C@@H](CC(C)C)NC(=O)[C@H](Cc1ccc(O)cc1)NC(=O)[C@H](CO)NC(=O)[C@H](Cc1c[nH]c2ccccc12)NC(=O)[C@H](Cc1cnc[nH]1)NC(=O)[C@@H]1CCC(=O)N1` [Leuprorelin Acetate] as the compound, how does the cell viability read?
Its cell viability is 0.879 (inactive).

`COc1cc([C@H]2Oc3cc([C@H]4Oc5cc(O)cc(O)c5C(=O)[C@@H]4O)ccc3O[C@@H]2CO)ccc1O` [Silibinin] was tested. Which cell viability did it give?
Its cell viability is 0.948 (inactive).

`CNC(=O)c1ccc(N2C(=S)N(c3ccc(C#N)c(C(F)(F)F)c3)C(=O)C2(C)C)cc1F` [Enzalutamide] was tested. Which cell viability did it give?
Its cell viability is 1.11 (inactive).

For `N.N.O=C([O-])C[O-].[Pt+2]` [Nedaplatin], which cell viability is on record?
The cell viability was 1.08 (inactive).

`C[C@@H]1O[C@@H](OC[C@H]2O[C@@H](Oc3c(-c4ccc(O)c(O)c4)oc4cc(O)cc(O)c4c3=O)[C@H](O)[C@@H](O)[C@@H]2O)[C@H](O)[C@H](O)[C@H]1O` [Rutin] was tested. Which cell viability did it give?
Its cell viability is 1.09 (inactive).

With `C=CC(=O)N1CCC[C@@H](n2nc(-c3ccc(Oc4ccccc4)cc3)c3c(N)ncnc32)C1` [Ibrutinib] as the compound, how does the cell viability read?
Its cell viability is 1.05 (inactive).

Which cell viability does the source give for `CNC(=O)c1cc(Oc2ccc(NC(=O)Nc3ccc(Cl)c(C(F)(F)F)c3)cc2)ccn1.Cc1ccc(S(=O)(=O)O)cc1` [Sorafenib tosylate] here?
Its cell viability is 0.904 (inactive).

With `CCN(CC)CCNC(=O)c1c(C)[nH]c(/C=C2\C(=O)Nc3ccc(F)cc32)c1C.C[C@@H](CC(=O)O)C(=O)O` [Sunitinib Malate] as the compound, how does the cell viability read?
Its cell viability is 1.03 (inactive).

`CCc1c2c(nc3ccc(OC(=O)N4CCC(N5CCCCC5)CC4)cc13)-c1cc3c(c(=O)n1C2)COC(=O)[C@]3(O)CC.Cl.O.O.O` [Irinotecan hydrochloride trihydrate] was tested. Which cell viability did it give?
The cell viability was 0.875 (inactive).
